# Reference: PubChem BioAssay (NCI)
# Several values for one entry are separate records, joined by “and”; a condition that tells them apart may be missing. Equal values may be shown once. This is part of a sample that, as a whole, favours compounds with a hit. Of some 83,000 tested, about 20% had one in any assay.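 Interpretation: 100, growth as untreated; towards 0, rising growth inhibition; 0, no net growth; 0 to -100, cell death. Compounds scoring below 10 were considered active.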 Unmarked numbers belong to inactive results. Activity calls are given as the source filed them.
# Tested on: OVCAR-8 ovarian
# Test: NCI-60 one-dose screen, 48 h (100 = growth as untreated, 0 = no growth, -100 = all killed)
# Details: 10 µM
# Description: Growth inhibition of the OVCAR-8 human tumor cell line is measured as a screen for anti-cancer activity. Cells are grown in 96 well plates and exposed to the test compound for 48 hours. Compounds are tested at a single concentration, which is 10^-5 M for most compounds. The reported endpoint is percent growth (GI% or GIPRCNT), where numbers from 0 - 100% represent growth inhibition, and numbers from -100% - 0 represent cell death. For example, a value of 40 represents 60% growth inhibition. A value of 0 means no net growth occurred over the course of the experiment. A value of -40 indicates 40% of cells at the beginning of the experiment died by the end of the experiment. A value of -100 means all cells are dead at the end of the experiment.
# NCI-60 Human Tumor Cell Lines Screen was performed using the standard one-dose NCI protocol, which is described in more detail at https://dtp.cancer.gov/discovery_development/nci-60/default.htm.
# Compounds with GIPRCNT values below 10 were considered active. Activity score was based on GIPRCNT using the following formula: […]
# Score is 0 for GIPRCNT values of 100 or above, 50 for GIPRCNT values of 0, and 100 for GIPRCNT values of -100.
row,SMILES,growth
1,O=C(Nc1c(Cl)cccc1Cl)Oc1cccc2cccnc12,27%
2,COc1ccc(-c2cscc2N)cc1,77.6%
3,O=C(O)c1c(Cl)c(Cl)c(Cl)c(Cl)c1-c1c2cc(I)c(=O)c(I)c-2oc2c(I)c(O)c(I)cc12,107% and 105% and 91.4%

# Same assay, conditions: 10 µM unless noted
row,SMILES,growth
1,C=CCOc1ccc(N=NC(C#N)C#N)cc1,86.9%
2,Cc1cc(N)c2ccccc2[n+]1CCCCCCCCCC[n+]1c(C)cc(N)c2ccccc21,26.8%
3,Oc1c(Br)c(Br)c(O)c(Br)c1Br,102%
4,O=[N+]([O-])c1ccc(N=Nc2ccc(O)cc2O)cc1,61.9%
5,CCCCCCCCCCCCCCCCOP(=O)([O-])OCC[N+](C)(C)C,59.6%
6,C/C=C1\SC(=S)NC1=O,103%
7,O=C1C=CC(=O)N1C1c2ccccc2-c2ccccc21,99.8%
8,Cn1c2c(c3ccccc31)CCN1C[C@@H]3CCCC[C@H]3C[C@@H]21,20.2%
9,Oc1c(Cl)c2ccccc2c2ccccc12,98.4%
10,O=Nc1ccccc1N=O,89.4%
11,Nc1nc(N)c2nc(CNc3ccc(C(=O)NC(CCC(=O)O)C(=O)O)cc3)cnc2n1 (stereo not given),31.7% and 34.9%
12,N#CSCc1ccc(Cl)c(CSC#N)c1,61.9%
13,NC(=S)N/N=C/c1ccc(Cl)s1,106%
14,CC(C)(C)CC(C)(C)c1ccc(OCCSC(=N)N)cc1,56.2%
15,NC(=O)/C=C/C(=O)c1c(Cl)cccc1Cl,-67.4% (active)
16,CC(C)c1ccc2nc3ccc(C(=O)NCCN4CCN(c5ccccc5)CC4)cn3c(=O)c2c1,46.8%
17,O[C@H]1[C@H]2c3cc4c(cc3CN3CCC(=C[C@@H]1O)[C@H]23)OCO4,26.7%

row,SMILES,growth
1,O=C(/C=C/c1cccc(Cl)c1)c1ccccc1,88.2% and 79.9%
2,CNc1ccc2c(c1)c1ccccc1n2C,100%
3,O=C1c2ccccc2C(=O)N1c1ccccc1,98.6%
4,S=C(N/N=C/c1ccccn1)Nc1ccccn1,14.2%
5,N#CC1C(=O)SC2c3ccccc3C(=O)c3ccccc3C12 (stereo not given),99%
6,Cc1ccc(C(=Nc2ccccc2)N=P(c2ccccc2)(c2ccccc2)c2ccccc2)cc1,6.99% (active)
7,CCN(CC)CC(C)(C)C(=O)/C=C/c1ccc(Cl)c(Cl)c1,-21.6% (active)
8,O=C1NC(=O)/C(=C/C=C/c2ccccc2)S1,43.1%
9,Cc1cc2nc(CS)[nH]c2cc1C,96.5%
10,Nc1ccc(SSc2ccc(N)cc2)cc1,88%
11,C1=C(c2ccccc2)C(c2ccc(OCCN3CCCCC3)cc2)Oc2ccccc21 (stereo not given),77%
12,O=C(Nc1ccccc1)Oc1c(Cl)c(Cl)c(Cl)c(Cl)c1Cl,105% and 98%
13,CCCCCCCCCCCCCCCC[N+](C)(CCO)Cc1cnc[nH]1 (stereo not given),-4.26% (active)
14,O=C(/C=C\c1ccccc1)N1c2ccccc2CC1c1c[nH]c2ccccc12 (stereo not given),81%
15,CN(C)CCOc1ccc2c(c1)C(=O)/C(=C\c1ncc([N+](=O)[O-])n1C)C2,1.01% (active)
16,CCN(CC)CCOc1ccc(-c2nc3cc(Cl)ccc3s2)cc1,40.9%
17,O=C1c2ccccc2C(=O)c2sc(Nc3cccc(Cl)c3)nc21,1.49% (active)

# Same assay, conditions: 100 µM
row,SMILES,growth
1,O=C(Nc1c(Cl)cccc1Cl)Oc1cccc2cccnc12,10.2%
2,COc1ccc(-c2cscc2N)cc1,48.9%
3,O=C(O)c1c(Cl)c(Cl)c(Cl)c(Cl)c1-c1c2cc(I)c(=O)c(I)c-2oc2c(I)c(O)c(I)cc12,-13.2% (active)
